Reference: PubChem BioAssay AID2642 (Johns Hopkins Ion Channel Center, 2010)
Out of some 310,000 compounds screened, about 3,900 (1.3%) were called active.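 The calls were made as follows: active = compounds whose thallium flux B-score, printed positive for inhibition, exceeds three library SD while starting fluorescence stays within three; inactive = the rest.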 The sample as a whole holds a higher share of actives than the screen did.

What follows are compounds tested against Potassium voltage-gated channel subfamily KQT member 1 (Homo sapiens) (UniProt P51787) (assay: inhibitors of human KCNQ1 channel, primary screen, cell-based, thallium flux, high-throughput (AID 2642;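 also: channel opened by potassium depolarization with thallium stimulus after 20 min compound exposure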)). Settings: CHO-K1 KCNQ1, FluxOR thallium flux fluorescence, at 10 µM; stronger effect = higher value.
Potassium voltage-gated channel subfamily KQT member 1 (Homo sapiens), sequence (P51787 whole entry, looked up): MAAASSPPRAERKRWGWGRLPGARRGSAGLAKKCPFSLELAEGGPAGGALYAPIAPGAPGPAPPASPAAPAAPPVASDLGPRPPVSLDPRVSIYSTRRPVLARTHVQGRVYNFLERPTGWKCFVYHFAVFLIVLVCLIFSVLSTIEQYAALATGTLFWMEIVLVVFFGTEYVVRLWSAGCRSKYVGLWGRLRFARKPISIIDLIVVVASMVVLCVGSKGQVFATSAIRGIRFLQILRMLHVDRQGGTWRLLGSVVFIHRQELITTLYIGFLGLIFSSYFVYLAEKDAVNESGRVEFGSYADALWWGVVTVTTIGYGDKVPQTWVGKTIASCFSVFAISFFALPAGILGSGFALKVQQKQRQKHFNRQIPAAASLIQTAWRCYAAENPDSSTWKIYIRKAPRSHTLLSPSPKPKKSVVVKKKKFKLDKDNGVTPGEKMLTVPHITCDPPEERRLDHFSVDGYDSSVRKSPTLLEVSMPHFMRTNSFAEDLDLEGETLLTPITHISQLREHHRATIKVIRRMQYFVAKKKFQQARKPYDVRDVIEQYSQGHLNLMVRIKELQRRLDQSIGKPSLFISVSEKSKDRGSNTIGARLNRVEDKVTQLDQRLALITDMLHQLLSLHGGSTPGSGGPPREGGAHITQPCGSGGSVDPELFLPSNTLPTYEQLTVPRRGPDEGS

Compound	B-score
CNC(=O)C1CC(=O)N(Cc2ccc3c(c2)OCO3)C(=Nc2ccc(F)cc2)S1 (stereo not given)	inactive
CCC(C)NC(=O)CN(C1CCCCC1)S(C)(=O)=O (stereo not given)	inactive
Cn1nc(-c2ccc(Cl)cc2)c2cc(C(=O)NCc3ccco3)sc21	6 (active)
CCCCN(C)CCNC(=O)C1CCCN(S(=O)(=O)c2cccc3nsnc23)C1 (stereo not given)	inactive
COc1ccccc1N1N=C(c2cccs2)CC1c1ccccc1 (stereo not given)	inactive
CCc1ccc(N(CC(=O)Nc2sc3c(c2C(=O)OC)CCCC3)S(C)(=O)=O)cc1	inactive
Cc1ccc(OCCCCc2c(C)n[nH]c2C)cc1	inactive
O=S(=O)(c1ccccc1)N1CCc2ccccc21	inactive
CC(/C=C/c1ccco1)=N/NC(=O)C1COc2ccccc2O1 (stereo not given)	inactive
O=C(O)c1ccccc1NC(=O)c1ccccc1-c1ccccc1C(=O)O	inactive
CCc1cc(C(c2ccccc2OC)N2CCOCC2)c(NC(=O)c2ccccc2)s1 (stereo not given)	7 (active)
COc1ccc(/C=C(/NC(=O)c2ccc(C)cc2)c2nc3ccccc3[nH]2)cc1OC	inactive
CCCCN(C)CCCNC(=O)c1cc(-c2cccs2)nc2ccccc12	inactive
Cc1ccc(N(CC(=O)Nc2cccc(N(C)S(C)(=O)=O)c2)S(C)(=O)=O)cc1	inactive
O=C(CN1C(=O)c2ccccc2C1=O)NCc1ccc(C(=O)O)cc1	inactive
CCOC(=O)c1sc(=NC(=O)c2ccc(Br)cc2)n(C)c1C	inactive
Cc1cccc(C(=O)Nc2nnc(S(=O)(=O)N3CCCCCC3)s2)c1	inactive
C=CCOc1cccc(C2C(C(=O)c3ccc(C)o3)=C(O)C(=O)N2c2nnc(C)s2)c1 (stereo not given)	11 (active)
COC(=O)c1cc(NC(=O)c2cccnc2)ccc1N1CCOCC1	inactive
O=C(c1ccccc1)N1N=C(c2ccccc2O)CC1c1ccc(Br)cc1 (stereo not given)	inactive
COC(=O)CNC(=O)c1cc(-c2ccncc2)nc2ccccc12	inactive
Cc1ccc(SCC(=O)NC(=O)NCc2ccco2)c(C)c1	inactive
COc1cc(/C=C2\CCCc3c2nc2ccccc2c3C(=O)O)cc(Cl)c1O	inactive
Cc1cc(OCC(=O)N2CCN(c3ncccn3)CC2)ccc1Cl	inactive

Compound	B-score
COC(=O)c1nc(NC(=O)c2ccc(C(C)(C)C)cc2)n[nH]1	inactive
O=C(COC(=O)[C@H](Cc1ccccc1)NC(=O)c1cccs1)Nc1cc(F)ccc1F	6 (active)
COc1ccccc1C1SCCN1C(=O)c1ccc([N+](=O)[O-])cc1 (stereo not given)	inactive
Cc1cccc(NC(=S)NC23CN4CN(CN(C4)C2)C3)c1	inactive
Cc1ccc(C)c(N2CCN(S(=O)(=O)c3c(C)[nH]c(C)c3C(=O)N3CCCC3)CC2)c1	inactive
NS(=O)(=O)c1ccc(NC(=S)NC(=O)c2cccc(Br)c2)cc1	inactive
COc1ccccc1Cn1c(C)nnc1-c1cnn(C)c1N	inactive
Cc1cc(C)cc(NC(=O)NC2CCCCCCC2)c1	7 (active)
COc1ccccc1C(=O)NC(CCSC)C(=O)N1CCN(C/C=C/c2ccccc2)CC1 (stereo not given)	inactive
Cc1ccc(OC(=O)c2cncc(Br)c2)c(C)c1	inactive
CSc1ccccc1C(=O)NCc1ccccc1	inactive
Cc1nnc(SC(C(=O)Nc2cc(Cl)cc(Cl)c2)c2ccccc2)[nH]c1=O (stereo not given)	8 (active)
COc1ccc(NC(=O)CN2C(=O)COc3ccc(S(=O)(=O)N4CCOCC4)cc32)c(OC)c1	inactive
CCCCN(CC)CCNC(=O)CCNC(=O)Cn1ccc2ccccc2c1=O	inactive
CCOC(=O)C1CCN(C(=O)C2(NC(=O)Nc3cccc(F)c3)CCCCC2)CC1	inactive
O=C(Nc1ccccc1N1CCCC1)c1ccc2ccccc2c1	inactive
S=C(Nc1cccnc1)Nc1ccccn1	inactive
CC(C)(C)n1nnnc1C(c1cccs1)N(Cc1cccnc1)CC1CCCO1 (stereo not given)	inactive
NC(=O)C1CCN(C(=O)c2cn(-c3ccccc3)nc2-c2cccnc2)CC1	inactive
Cc1cccc(NC(=S)Nc2ccc(Br)cc2)c1	6 (active)
COC(=O)c1ccc(COC(=O)C2CCN(S(=O)(=O)c3c(Cl)cccc3Cl)CC2)o1	inactive
CC(=O)Oc1ccccc1C(=O)Nc1ncc([N+](=O)[O-])s1	7 (active)
Cc1ccc(S(=O)(=O)N2CCN(C)CC2)cc1	inactive
Cc1cc([N+](=O)[O-])ccc1NC1CCCC1	inactive

Compound	B-score
Cc1nc2ccc(C(=O)N3CCN(c4ccccc4)CC3)cc2s1	inactive
CCCCS(=O)c1snnc1C (stereo not given)	inactive
Cc1ccccc1N1CCN(S(=O)(=O)c2ccc3ccccc3c2)CC1	inactive
FC(F)(F)c1cccc(NC(=S)Nc2cccc(Cl)c2)c1	18 (active)
Cc1cc(=O)oc2cc(OCC(=O)N3CCN(c4ccc(F)cc4)CC3)c(Cl)cc12	inactive
O=C1c2ccccc2C(=O)N1c1cccc2ccccc12	inactive
O=C(CSc1ccc(-c2cccs2)nn1)Nc1ccccc1F	inactive
COc1ccc(-c2c(C#Cc3ccccc3)c3ccccc3n2C)cc1	inactive
CCc1ccc(-c2nn(-c3ccccc3)cc2CSC(=N)N)cc1	14 (active)
Cc1ccccc1C(=O)NNC(=O)CN1C(=O)c2ccccc2C1=O	inactive
CCCN1CNC(=S)N(CCc2ccccc2)C1	inactive
Cc1ccc(-c2csc(NC(=O)C3=COCCO3)n2)cc1C	12 (active)
COc1cc(S(=O)(=O)N2CCOCC2)ccc1NC(=O)COc1ccc(N(C)S(=O)(=O)c2ccc(C)cc2)cc1	13 (active)
CN(C)N(C)C(=O)C(O)(c1ccccc1)c1ccccc1	inactive
CON(C)S(=O)(=O)c1ccc2c(c1)NC(=O)C1CCCN21 (stereo not given)	inactive
Cc1cc(C(=O)CCC(=O)NNC(=O)c2ccccc2O)c(C)s1	6 (active)
COc1ccc2[nH]c3c(=O)n(Cc4ccco4)cnc3c2c1	inactive
COc1ccc(S(=O)(=O)N2CCN(C(=S)NCC3CCCO3)CC2)cc1OC (stereo not given)	inactive
O=C(Nc1nc(-c2ccco2)c(-c2ccco2)s1)c1ccco1	inactive
CCC(=C/c1sc2ccc3ccccc3c2[n+]1C)/C=C1\Sc2ccc3ccccc3c2N1C	19 (active)
Clc1ccccc1CSc1nnc(-c2ccco2)c(-c2ccco2)n1	11 (active)
Cc1cc(C)nc(S/C=C/C(=O)c2ccccc2)n1	inactive
